# From PubChem BioAssay
# The source made the active and inactive calls.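 The calls were made as follows, unless noted: active = fluorescence slope after compound addition differing from the mean of all screened samples at 99.7% confidence, in either direction; inactive = the rest.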
# How the values were obtained:
# [1] = inhibitors of TNFa-induced NFkB p65 translocation, primary screen, imaging, HUVEC, MLSMR starter and 10KST1 sets (AID 438;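 active = inhibition above 20% together with a positive visual image hit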;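 also: compound added about 3h40 before a 20 min TNFalpha stimulation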;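 as to inhibition: signal is the nuclear over cytoplasmic p65 intensity ratio per well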); conditions: HUVEC TNFa-induced p65 nuclear translocation; cell count: measured here: nuclei count (cytotoxicity indicator), at 2.08 µM; inhibition: at 2 µM, stronger effect = higher value, 0% TNFa-plus-vehicle, 100% no-TNFa wells
# [2] = reduction of polyQ htt aggregates in cells – imaging, exon1htt(103Q)mCFP cells, high-content imaging, primary screen (AID 483;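 active = visual image review flags a hit and inhibition of aggregation exceeds 20%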;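 also: compound exposure lasted 3 days before fixation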;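 as to nuclei count: percent of the per-plate median nuclei count of sample wells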); conditions: exon1htt(103Q)mCFP cell line, aggregate imaging, at 2 µM; inhibition of aggregation: stronger effect = higher value; nuclei count: measured here: cell count, toxicity
# [3] = endothelial E-selectin expression blockers – imaging, HUVEC, immunofluorescence, MLSMR starter and 10KST1 sets, primary screen (AID 487;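 active = visually confirmed hit in the image check and inhibition above 20%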;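 as to inhibition: signal is fraction of cell area covered by stained E-selectin grains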;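 as to nuclei count: 100% = median nuclei count of all wells on the same plate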); conditions: HUVEC TNFalpha-induced E-selectin immunofluorescence imaging, at 2 µM; inhibition: stronger effect = higher value; nuclei count: measured here: cell number, toxicity
# [4] = target: Voltage-gated potassium channel subunit beta-2 (Rattus norvegicus) (UniProt P62483); assay: inhibitors of rat Kvbeta2 reductase activity – biochemical, NADPH fluorescence, primary screen (AID 622;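 active = fluorescence slope higher than the sample average by over 3 SD, cut at about -0.22 in these data, passing the limit was not always enough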;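 also: slope of raw intensity against log time taken from 70 to 1610 s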); conditions: recombinant KvBeta, 4-cyanobenzaldehyde reduction, at 10 µM, stronger effect = higher value
# Sequence of Voltage-gated potassium channel subunit beta-2 (Rattus norvegicus) (P62483 whole entry, looked up): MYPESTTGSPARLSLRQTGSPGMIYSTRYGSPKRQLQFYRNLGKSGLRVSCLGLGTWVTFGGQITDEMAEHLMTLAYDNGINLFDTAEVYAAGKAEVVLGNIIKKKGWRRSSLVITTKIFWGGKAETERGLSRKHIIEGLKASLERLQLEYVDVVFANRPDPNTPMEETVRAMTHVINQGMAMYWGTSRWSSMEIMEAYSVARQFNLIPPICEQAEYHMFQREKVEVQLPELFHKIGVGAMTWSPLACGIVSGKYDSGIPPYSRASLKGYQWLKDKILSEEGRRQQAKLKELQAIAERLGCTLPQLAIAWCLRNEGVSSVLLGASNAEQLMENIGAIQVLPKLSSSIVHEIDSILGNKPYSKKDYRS
# [5] = target: Voltage-gated potassium channel subunit beta-2 (Rattus norvegicus) (UniProt P62483); assay: enhancers of rat Kvbeta2 NADPH turnover – biochemical, NADPH fluorescence, primary screen (AID 623;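 active = NADPH fluorescence slope more negative than the mean of all samples by about 3 SD, 99.7% confidence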;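 also: fluorescence intensity change per second fitted from 20 to 320 s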); conditions: Recombinant KvBeta, NADPH fluorescence decrease slope, 10 min; at 10 µM; stronger effect = lower value
# [6] = target: Alpha-2C adrenergic receptor (Homo sapiens) (UniProt P18825); assay: compounds altering alpha2C-coupled GIRK flux – cell-based, HEK293 alpha2C/GIRK1/2, thallium flux, primary screen (AID 624); conditions: thallium flux BTC fluorescence, at 10 µM, actives lie on both sides;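 also: slope of fluorescence ratio to pre-addition baseline per second over 15 to 24 s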
# Sequence of Alpha-2C adrenergic receptor (Homo sapiens) (P18825 whole entry, looked up): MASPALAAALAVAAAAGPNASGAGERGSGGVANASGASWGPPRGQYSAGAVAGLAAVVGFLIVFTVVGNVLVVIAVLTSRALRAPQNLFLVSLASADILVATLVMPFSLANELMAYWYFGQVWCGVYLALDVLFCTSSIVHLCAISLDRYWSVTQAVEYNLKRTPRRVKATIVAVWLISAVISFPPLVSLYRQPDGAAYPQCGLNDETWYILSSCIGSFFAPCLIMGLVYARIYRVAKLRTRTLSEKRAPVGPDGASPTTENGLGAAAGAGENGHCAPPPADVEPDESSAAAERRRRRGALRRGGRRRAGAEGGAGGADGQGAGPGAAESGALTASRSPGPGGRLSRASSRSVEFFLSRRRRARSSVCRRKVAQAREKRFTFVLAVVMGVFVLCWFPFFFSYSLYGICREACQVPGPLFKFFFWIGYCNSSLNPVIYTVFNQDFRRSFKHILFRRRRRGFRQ
# [7] = blockers of RIG-like receptor reporter activation – cell-based, Sendai virus stimulus, luciferase, 10K MLSCN set, TLR/RLR signaling modifier project, primary screen (AID 602276;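 active = inhibition at or above 50% at 10 µM; inactive = inhibition below 50%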;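 also: firefly luciferase from ISG56 promoter only with Renilla not read in this screen; 0% = Sendai virus plus DMSO and 100% = medium plus DMSO without virus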); conditions: HEK293 RL24 IRF3 luciferase reporter, at 10 µM, stronger effect = higher value
# [8] = TLR3 IRF3 reporter activation blockers – cell-based, poly I:C stimulus, luciferase, 10K MLSCN set, primary screen (AID 602277;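 active = inhibition of the reporter signal at or above 50%; inactive = inhibition below 50%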); conditions: HEK293-TLR3 RL24 IRF3 luciferase reporter, at 10 µM, stronger effect = higher value
Compound,cell count [1],inhibition [1],inhibition of aggregation [2],nuclei count [2] [%],inhibition [3],nuclei count [3] [%],fluorescence slope [4],NADPH fluorescence slope [5],slope [6],inhibition [7],inhibition [8]
COc1ccc(C2C(C#N)=C(N)OC3=C2C(=O)CC(C)C3)c(OC)c1OC (centres undefined),349,15.6% (inactive),5.8% (inactive),123,11.3% (inactive),102,-0.479 (inactive),2e-05 (inactive),0.00381 (inactive),-3.81% (inactive),19.1% (inactive)
CN(CC(=O)Nc1ccc2c(c1)OCCO2)S(=O)(=O)c1ccc(Br)s1,315,-1.9% (inactive),-7.8% (inactive),100,-21% (inactive),98.5,-0.403 (inactive),-4.9e-05 (inactive),0.00399 (inactive),-3.5% (inactive),10.4% (inactive)
CSCCC(NC(=O)c1ccco1)C(=O)OC(C)C(=O)NC(=O)NC1CCCCC1 (centres undefined),538,-6.1% (inactive),7.6% (inactive),88,-79.7% (inactive),100,-0.485 (inactive),1e-05 (inactive),0.00394 (inactive),13.1% (inactive),20.3% (inactive)
O=C(O)[C@@H]1CCCN1c1ncnc2sc3c(c12)CCC3,434,-5.7% (inactive),0.1% (inactive),128,-149% (inactive),247,-0.412 (inactive),-2.3e-05 (inactive),0.00577 (inactive),17.9% (inactive),13.8% (inactive)
c1ccc(-n2ncc3c(N4CCCCC4)ncnc32)cc1,655,-3.9% (inactive),-2.1% (inactive),108,-21.5% (inactive),118,-0.574 (inactive),-3.8e-05 (inactive),0.0073 (inactive),49.8% (inactive),10.6% (inactive)
Cc1sc2ncn3ncnc3c2c1C,546,-10% (inactive),-1.7% (inactive),41.8,25.3% (inactive),102,-0.617 (inactive),-3.8e-05 (inactive),0.00315 (inactive),-16.9% (inactive),-56.2% (inactive)
Cc1cc(C(=O)OCCO)c(C#N)c(N)n1,299,8.5% (inactive),9.5% (inactive),106,-31.1% (inactive),128,-0.132 (active),1.2e-05 (inactive),0.00497 (inactive),16.3% (inactive),18.4% (inactive)
CCC1(c2ccc(F)cc2)NC(=O)N(CC(=O)c2ccc[nH]2)C1=O (centres undefined),556,-20.6% (inactive),6.8% (inactive),99.9,-36.7% (inactive),114,-0.419 (inactive),-4.1e-05 (inactive),0.00348 (inactive),4.26% (inactive),27% (inactive)
COCCN(CCOC)c1ncnc2c1cnn2-c1ccccc1,636,-8.5% (inactive),-21.1% (inactive),113,-14.8% (inactive),107,-0.531 (inactive),-2.1e-05 (inactive),0.00603 (inactive),-24.8% (inactive),-50.6% (inactive)
Cc1csc(SCc2nc3sc4c(c3c(=O)[nH]2)CCC4)n1,562,1.9% (inactive),0.1% (inactive),116,-229% (inactive),171,-0.553 (inactive),-1.4e-05 (inactive),0.00536 (inactive),13% (inactive),1.21% (inactive)
Cc1ccc2c(c1)N(CC(=O)N1CCCCC1c1cccnc1)C(=O)CO2 (centres undefined),442,2.2% (inactive),4.1% (inactive),104,-48.3% (inactive),104,-0.345 (inactive),-6.9e-05 (inactive),0.0057 (inactive),-2.12% (inactive),17.4% (inactive)
Cc1cc(NC(=O)c2cnn3c(C(F)F)cc(C4CC4)nc23)no1,747,-3.3% (inactive),23% (inactive),100,27.3% (inactive),98.5,-0.486 (inactive),-3.5e-05 (inactive),0.00638 (inactive),9.48% (inactive),19.3% (inactive)
COc1ccc(N2CCN(c3oc(COc4ccccc4Cl)nc3C#N)CC2)cc1,451,14.6% (inactive),5.4% (inactive),95.5,-33.4% (inactive),104,-0.438 (inactive),-0.000162 (inactive),0.00642 (inactive),2.05% (inactive),15.7% (inactive)
Cc1cc(C(=O)NCCN2CCCCC2C)n(-c2ccccc2)n1 (centres undefined),879,0.6% (inactive),11.3% (inactive),96,-39.7% (inactive),113,-0.552 (inactive),-4.7e-05 (inactive),0.0056 (inactive),1.98% (inactive),23.7% (inactive)
